PAFAH1B3 FP inh – blocks human PAF acetylhydrolase 1B catalytic subunit 3 | 0.28% of 340,000 active | recombinant PAFAH1B3, FP-rhodamine probe, fluorescence polarization | inhibition, % at 3.39 µM | Q15102;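 active means inhibition above the screen-wide average of all tested compounds plus 3 SD, cut at about 25% in these data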
Target sequence (Q15102 whole entry, looked up): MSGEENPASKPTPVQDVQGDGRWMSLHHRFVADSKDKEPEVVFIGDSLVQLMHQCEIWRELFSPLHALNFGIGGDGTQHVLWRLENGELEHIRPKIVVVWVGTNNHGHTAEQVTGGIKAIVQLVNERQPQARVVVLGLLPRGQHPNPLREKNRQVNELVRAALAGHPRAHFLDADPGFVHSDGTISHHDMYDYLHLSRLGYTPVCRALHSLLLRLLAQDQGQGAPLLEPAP
PAFAH2 inh – PAFAH2 (human) inhibition. inhibition, % at 3.39 µM. AID 492956. Q99487. recombinant PAFAH2, FP-rhodamine activity probe, fluorescence polarization. 0.99% of 340,000 active;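 active means inhibition above the mean over all tested compounds plus 3 SD, cut at about 30% in these data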;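 further: inhibitors block probe labeling of enzyme so polarization drops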
M18AAP inhibitor – PfM18AAP enzyme inhibition; recombinant PfM18AAP, H-Glu-NHMec fluorogenic cleavage; inhibition, % at 7.35 µM; 1.2% of 290,000 active;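 active means inhibition above the campaign mean inhibition over all tested compounds plus 3 SD, cut at about 28% in these data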
Pemphigus Ab inh – blocks pemphigus antibody binding to human desmoglein-3; P32926; AID 588358; 0.48% of 310,000 active; binding (percent of control), % at 10 µM; DSG3-coupled beads, scFv-anti-DSG3-GFP binding, flow cytometry; active compounds read low;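 active means binding more than 3 SD below its plate's average and above zero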;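 further: hits lower antibody fragment binding to DSG3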
PAFAH1B2 inh – blocks human PAF acetylhydrolase 1b catalytic subunit 2; P68402; inhibition, % at 3.39 µM; recombinant PAFAH1B2, FP-rhodamine activity probe, fluorescence polarization; 1.2% of 340,000 active;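 active means inhibition above the mean of all tested compounds plus 3 SD, cut at about 24% in these data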
Target sequence (P68402 whole entry, looked up): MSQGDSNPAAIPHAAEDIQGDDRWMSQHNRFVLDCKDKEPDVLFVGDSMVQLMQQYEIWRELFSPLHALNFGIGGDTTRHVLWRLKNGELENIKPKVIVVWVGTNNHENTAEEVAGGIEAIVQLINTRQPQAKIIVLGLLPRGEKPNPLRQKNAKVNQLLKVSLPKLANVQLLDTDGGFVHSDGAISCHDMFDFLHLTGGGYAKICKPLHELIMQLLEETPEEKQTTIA
pPAFAH FP inh – pPAFAH (human) enzyme inhibition; Q13093; recombinant pPAFAH, FP-rhodamine probe fluorescence polarization; inhibition, % at 3.39 µM; 1.5% of 330,000 active;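 active means inhibition above the mean inhibition across the screen plus 3 SD, cut at about 25% in these data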;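 further: inhibitors block binding of the rhodamine activity-based probe so polarization drops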
A number is an active result; - = inactive; . = not tested or not shown. Rows were chosen to be rich in hits. Some 3.8% of all compounds tested hit in one or more screens of this group.

SMILES	PAFAH1B3 FP inh	PAFAH2 inh	M18AAP inhibitor	Pemphigus Ab inh	PAFAH1B2 inh	pPAFAH FP inh
O=C(Nc1sc(-c2ccccc2)cc1C(=O)O)c1ccccc1	-	-	-	-	32	-
Cc1ccc(-n2c(=S)[nH]c3[nH]ncc3c2=O)cc1	-	-	-	-	-	-
Cc1ccc([C@@H]2CC=C(C(=O)O)[C@H](c3ccc(C(C)(C)C)cc3)N2S(=O)(=O)c2ccc(C)cc2)cc1	-	-	.	-	87	-
OCc1nc2ccccc2n1CCCc1ccccc1	.	.	.	-	.	.
Cc1ccc(S(=O)(=O)NNC(=O)C(=O)NNS(=O)(=O)c2ccc(C)cc2)cc1	-	-	-	-	28	-
COc1cccc(COC(=O)CSCC(=O)Nc2ccc(C)cc2)c1OC	.	.	.	-	.	.
CC(=O)Oc1ccc2c(C)cc(=O)oc2c1	-	-	-	-	-	-
CCCCn1c(N)c(-c2nc3ccccc3s2)c2c([N+](=O)[O-])nn(C)c(=O)c21	-	-	-	85	-	-
CC(C(Sc1ccccc1N)c1ccccc1)[N+](=O)[O-] (stereo unspecified)	-	-	31	.	-	-
O=C(/C=C/c1ccco1)OCc1nnc(-c2ccc(Cl)cc2)o1	-	67	-	-	-	28
Cc1ccc(C)c(NC(=O)COC(=O)Cc2ccsc2)c1	-	-	-	-	-	24.9
CCCCNC(=O)COC(=O)c1cc(Br)ccc1Cl	-	-	-	-	-	-
COC(=O)c1c(-c2ccc(OC)cc2)sc2ccc(N3CCOCC3)cc12	-	-	.	66	-	-
CCCCNC(=O)Nc1nc2ccc(CC)cc2s1	-	-	-	107	-	-
Cc1ccc(S(=O)(=O)/N=C2/C=C(Sc3ncn[nH]3)C(=O)c3ccccc32)cc1	48	75	51	94	51	-
O=C1NC[C@H](Cc2ccccc2)N(CC2CCN(CCC34CC5CC(CC(C5)C3)C4)CC2)C1=O	-	-	.	-	-	.
CN(C)C(=S)Nc1cccc(-c2n[nH]c(=S)o2)c1	-	-	-	-	-	-
Cc1cc([N+](=O)[O-])c(C)cc1-c1ccc(/C=N/n2cnnc2)o1	-	-	-	-	-	.
CCC(C)NC(=O)Nc1ccc(Br)cc1Cl (stereo unspecified)	-	-	-	-	-	-
CC(O)[C@H]1CNC(=O)C(=O)N1CCC12CC3CC(CC(C3)C1)C2 (stereo partly specified)	-	-	.	-	25	-
O=C(NCc1cccs1)c1ccc(CS(=O)Cc2cccc(Cl)c2)o1 (stereo unspecified)	-	-	-	.	-	-
Cc1cccc(NC(=O)C2CCN(S(=O)(=O)c3ccc(Cl)cc3)CC2)n1	-	-	.	-	29	-
Nc1ccc2nc(CCCCCCc3nc4ccc(N)cc4[nH]3)[nH]c2c1	-	-	-	65	-	-
CCOC(=O)c1c(CNc2ccncc2)n(C)c2cc(Br)c(O)cc12	-	-	-	-	-	-
Cc1ccc(C)c(S(=O)(=O)Nc2ccc3[nH]c(=O)[nH]c3c2)c1	-	-	-	.	-	-
SMILES	PAFAH1B3 FP inh	PAFAH2 inh	M18AAP inhibitor	Pemphigus Ab inh	PAFAH1B2 inh	pPAFAH FP inh
CC(C)[C@H](N)c1nnc(SCc2ccc(Cl)cc2)o1	-	-	-	-	34	-
Nc1ccc(Nc2ccncc2)cc1	.	.	.	-	.	.
O=C1CSC(=S)N1N=Cc1c(F)cccc1Cl	.	.	.	-	.	.
CN(CC(=O)Nc1ccccc1Br)C(=O)CNC(=O)c1ccc(Oc2ccccc2)cc1	-	-	-	.	-	-
Cn1c(SCc2ccc(Br)cc2)nnc1-c1cccs1	-	-	-	-	24	-
CCN1CCN(C2=C(NS(=O)(=O)c3ccccc3)C(=O)c3ccccc3C2=O)CC1	-	-	30	-	-	-
O=C1NC(=S)NC1=Cc1ccco1	-	-	.	78	-	.
c1ccc2scnc2c1	-	-	.	-	-	.
COc1ccc(OC)c(S(=O)(=O)Nc2cccc(O)c2)c1	-	-	.	.	-	-
O=C(c1ccccc1F)N1CCN(Cc2cccc(Cl)c2)CC1	-	-	-	-	-	29
CCN1CCN(C(=O)c2ccc(CSc3ccc(C)cc3)cc2)CC1	-	-	-	-	40	-
COc1cc(/C=N/NC(=O)c2sc3nc(C)cc(C)c3c2N)ccc1O	.	.	-	-	.	31
CCOC(=O)C1(COCc2ccccc2)CCCCC1=O (stereo unspecified)	.	.	.	-	.	.
COc1cc(/C=N/Nc2ccccc2)ccc1O	-	-	-	-	-	-
COc1ccc(-c2csc(NC(=O)c3cc(C)on3)c2C#N)cc1OC	-	-	-	79	-	-
COc1cccc(CN(C)C(=O)COc2ccc(C(=O)c3ccc(Cl)cc3)cc2)c1OC	-	-	-	-	-	28.2
Cc1ccc(N=C(NO)c2nonc2N)cc1	-	-	-	-	-	-
Cc1ccc(-c2nc(NC(=O)CSc3cc(C)c4ccccc4n3)ns2)cc1	-	-	-	-0.3	-	-
C=CC[n+]1c(-c2ccc(Cl)cc2Cl)csc1Nc1c(C)n(C)n(-c2ccccc2)c1=O	-	-	-	-	-	-
CC(/C=N/NC(=S)Nc1cccc(S(=O)(=O)N(C)C)c1)c1ccccc1 (stereo unspecified)	-	-	32.8	-	-	-
Cc1ccc(Sc2ncccc2COC(=O)Nc2ccccc2)cc1	-	-	-	.	-	-
Cc1cc(OC(C)C(=O)NC2CC(C)(C)NC(C)(C)C2)c2c(C)c(C)c(=O)oc2c1 (stereo unspecified)	.	.	.	-	.	.
O=C(NNC(=O)C1CCN(S(=O)(=O)c2ccc(Cl)cc2)CC1)c1ccccc1	-	-	-	-	34	-
C=CCc1cc(OC)ccc1OCCN1CC(C)OC(C)C1 (stereo unspecified)	-	-	-	-	-	-
CC1CC(C)CN(CCCNC(=O)c2ccc(CS(=O)(=O)Cc3ccccc3F)o2)C1 (stereo unspecified)	-	-	-	-	-	-
Cc1ccc(S(=O)(=O)N(C)C[C@@H]2OCc3cnnn3CCCC(=O)N([C@H](C)CO)C[C@H]2C)cc1	.	.	.	-	.	.
O=C1C=C(c2ccoc2)N2CCC[C@H]2C1	-	-	.	-	-	-
Cc1ccc(SC(CC(=O)c2ccc(F)cc2)C(=O)O)cc1 (stereo unspecified)	-	-	-	-	-	-
O=C1c2c(O)cccc2Cc2cccc(O)c21	-	-	.	63.8	-	-

Screening results (PubChem BioAssay)
